An excerpt weighted towards active compounds, which were near 4.6% of everything screened.
SKKanGAS inh = SKKanGAS growth inhibition. S. pyogenes SKKanGAS, kanamycin growth, BacTiter-Glo, 6 h. inhibition, % at 7.5 µM. 300,000 tested, 1.3% active;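 active = mean replicate score, as percent of positive control median, at least 50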;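 also: strain carries kanamycin resistance gene driven by streptokinase promoter and grows in 40 µg/ml kanamycin; loss of luminescence reflects streptokinase promoter inhibition or plain growth inhibition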
NLRP3 yeast inh = inhibitors of NALP3 inflammasome in yeast. Yeast reconstituted NLRP3/ASC/caspase-1, beta-gal luminescence, 24 h. inhibition, % at 10 µM. 330,000 tested, 0.39% active. AID 2825;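 active = inhibition of 50% or more; inactive = inhibition below 50%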
PfHsp90 yeast 2 = reduces growth (ATP signal) of yeast expressing P. falciparum Hsp90; S. cerevisiae expressing PfHsp90, BacTiter-Glo ATP, 48 h; yeast lacking PDR1 and PDR3 efflux regulators; inhibition, % at 9.4 µM; 310,000 tested, 0.32% active; AID 504621;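 active = every replicate shows inhibition above about 80%, whatever the replicate mean, limit read from the data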
tim23-1 inh = tim23-1 yeast growth inhibition. S. cerevisiae tim23-1 growth, BacTiter-Glo luminescence, 24 h. inhibition, % at 20 µM. AID 463212. 330,000 tested, 1.3% active;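 active = growth inhibition of the mutant yeast at or above 50%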;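 also: temperature-sensitive mutant grown at 25 °C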
tim10-1 inh = inhibits growth of tim10-1 mutant yeast. S. cerevisiae tim10-1 ts strain growth, BacTiter-Glo, 24 h. AID 463190. 330,000 tested, 2.2% active. inhibition, % at 20 µM;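 active = inhibition of at least 40%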;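 also: mutant grown at 25 °C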
TIM10 inh = growth inhibitors of TIM10 yeast strain. S. cerevisiae TIM10 strain growth, BacTiter-Glo luminescence, 24 h. inhibition, % at 10 µM. 330,000 tested, 1.4% active. AID 463195;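 active = inhibition of 40% or more at the single tested concentration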;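 also: wild-type TIM10 isogenic control strain grown at permissive 25 °C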
Numbers stand for hits; i = inactive; nt = not tested or not shown.

SMILES	SKKanGAS inh	NLRP3 yeast inh	PfHsp90 yeast 2	tim23-1 inh	tim10-1 inh	TIM10 inh
CC(C)(C)c1cc(C(=O)NNc2cc(C(F)(F)F)ccc2Cl)n(Cc2ccccc2)n1	99	i	i	i	i	i
Nn1cnc2c(c1=O)C1(CCCCC1)Cc1ccccc1-2	i	i	i	i	i	i
CC(C)C(=O)NNC(=O)c1csc(-c2cccs2)n1	i	i	i	i	i	i
CC(=O)Nc1ccc(S(=O)(=O)NC2CC3CCC2C3)cc1 (centres undefined)	i	i	i	i	i	i
CC(NCc1ccc(-c2ccccc2)cc1)C(O)c1ccccc1 (centres undefined)	i	i	i	i	i	i
O=C(Nc1ccccc1C(=O)O)c1cccc(NC(=O)c2ccc(Br)o2)c1	83	i	i	i	i	i
O=c1c2cc(NC(=S)N3CCCCCC3)ccc2nc2n1CCCCC2	i	i	i	i	i	i
Cc1cccc(C)c1Oc1nc(-c2ccccc2)ncc1S(=O)(=O)c1ccccc1	51	i	i	i	i	i
Cc1cccc(OCCCC(=O)Nc2ccc(S(=O)(=O)Nc3nccs3)cc2)c1C	i	i	i	i	i	i
Cc1ccc(NC(=S)c2nc3ccccc3[nH]2)c(C)c1	81.8	i	i	i	i	i
COc1ccccc1-c1ccc(Nc2cccc(C(F)(F)F)c2)nn1	i	i	i	i	i	i
CC(C)(C)c1ccc(OCc2ccc(C(=O)N/N=C/c3ccc(O)c(O)c3)cc2)cc1	62	i	nt	i	i	i
C/C(=N\Nc1nc2ccc(Cl)cc2o1)c1ccccc1	67.6	i	nt	i	i	i
O=C(CC(=O)c1ccccc1)Nc1ccc(Cl)cc1	i	i	i	i	i	i
Cc1ccc(-n2c(O)c(/C=N/NC(=O)C3COc4ccccc4O3)c3ccccc3c2=O)cc1 (centres undefined)	101	i	i	i	i	i
Cc1cc(NC(=O)c2ccccc2)cc(NC(=O)c2ccccc2)c1C	i	i	i	i	i	i
COC(=O)CCCC(=O)N1CCC(CCC(=O)NC2CC2)CC1	i	i	i	i	i	i
O=C(N/N=C\c1c(O)ccc2ccccc12)c1ccc(Cn2cccn2)o1	108.2	i	i	i	i	i
O=C(Nc1cc(-c2ccccc2)[nH]n1)c1ccc(Cl)cc1	75	i	i	i	i	i
CN(C)c1ccc(O)c2c1CC1CC3C(N(C)C)C(=O)C(C(N)=O)=C(O)[C@@]3(O)C(=O)C1=C2O (some centres undefined)	110	i	i	i	i	i
CCOc1cc(/C=C2/COc3ccccc3C2=O)ccc1OCC(=O)N(C)C	nt	nt	i	nt	nt	nt
CCc1noc(C)c1C(=O)NNC(=O)COc1ccccc1C	nt	i	i	i	i	i
CC1CCN(S(=O)(=O)c2cn(CC(=O)Nc3ccc(C#N)cc3)cn2)CC1	i	i	i	i	i	i
O=C1Nc2ccccc2/C1=C/c1cnc(-c2ccccc2)[nH]1	i	i	i	i	i	i
Cc1ccc(CSc2nc3sc(C)c(C)c3c(=O)n2Cc2ccco2)cc1	78	i	i	i	i	i
SMILES	SKKanGAS inh	NLRP3 yeast inh	PfHsp90 yeast 2	tim23-1 inh	tim10-1 inh	TIM10 inh
CCC(c1ccccc1)c1nnc(NC(=O)c2ccco2)s1 (centres undefined)	i	i	nt	i	i	i
COc1cc(Cl)cc(/C=C/c2ccc3cccc(O)c3n2)c1OC	87	i	i	i	i	i
O=c1cc(N2CCCCC2)c(-c2ccccc2)nn1Cc1cccc(Cl)c1	52.4	i	i	i	i	i
CN1C(=O)/C(=C/c2ccccc2F)Sc2ccc(C(=O)N3CCCC3)cc21	71	i	i	i	i	i
COc1cc(NS(=O)(=O)c2ccc(NC(=S)NC(=O)c3cccs3)cc2)nc(OC)n1	i	i	i	i	i	i
COc1ccc(C(=O)N2CCc3c([nH]c4ccccc34)C2C(F)(F)F)cc1 (centres undefined)	52	i	i	i	i	i
Cc1ccc(NC(=S)NC(=O)c2ccc(-c3ccc(Cl)cc3)o2)c(O)c1	68	i	i	i	i	i
CC1=CC(C)(C)NC(=S)N1CCO	nt	nt	i	nt	nt	nt
